Compounds with a hit are over-represented: about 1.8% of the library has one in this group of screens.
GLP-1R inv ag – qHTS of GLP-1 Receptor Inverse Agonists (Inhibition Mode); Glucagon-like peptide 1 receptor (Homo sapiens), P43220; HEK293 GLP-1R CRE-luciferase, luminescence, 24 h; GLP-1R form is constitutively active; Potency, µM (titrated, usually from 38.3 µM), for the others: at the top dose activity change, negative = inhibition, usual class: inhibitors; actives 1.6% (n = 410,000); AID 624417, 2012; note: potency is the fitted concentration of half-maximal effect; % is set by controls: 0 for no effect and ±100 for the full control effect; nearly all actives have a fitted effect of over 55% in size
Target sequence (P43220 whole entry, looked up): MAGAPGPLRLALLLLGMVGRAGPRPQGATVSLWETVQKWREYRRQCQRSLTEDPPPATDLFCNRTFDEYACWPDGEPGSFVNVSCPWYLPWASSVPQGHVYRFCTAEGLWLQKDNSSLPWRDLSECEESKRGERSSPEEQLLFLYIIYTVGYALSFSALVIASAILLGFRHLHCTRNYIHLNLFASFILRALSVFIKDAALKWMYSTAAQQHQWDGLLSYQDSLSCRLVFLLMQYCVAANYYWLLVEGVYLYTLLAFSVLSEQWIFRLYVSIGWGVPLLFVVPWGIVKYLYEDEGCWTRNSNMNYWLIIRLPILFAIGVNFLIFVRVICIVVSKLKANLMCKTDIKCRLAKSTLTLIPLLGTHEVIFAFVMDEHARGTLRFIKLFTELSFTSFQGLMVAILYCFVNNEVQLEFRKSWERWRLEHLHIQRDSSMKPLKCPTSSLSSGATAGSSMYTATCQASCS
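Constitutively active GLP-1R drives a cAMP-responsive luciferase in stably transfected HEK293 cells; test compounds are added after overnight (12 h) attachment and left 24 hr, and signal loss in luminescence marks inhibition.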
PTHR1 ag – qHTS for PTHR1 Agonists: Primary Screen; Parathyroid hormone/parathyroid hormone-related peptide receptor (Homo sapiens), Q03431; HEK293 GP2 PTHR1 cells, GloSensor cAMP luminescence, 1 h; Potency, µM (highest dose often 115 µM), without a hit: top-dose activation, most hits filed as activators; actives 0.075% (n = 410,000); AID 743266, 2014; note: potency is the fitted concentration of half-maximal effect; nearly all actives have a fitted effect of over 55% in size
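HEK-293-derived GP2 cells expressing PTHR1 and a GloSensor cAMP reporter, 3,000/well, plated overnight, given luciferin plus IBMX (each 0.5 mM as added) for 1 h at 37 °C, then compound for 1 h at 37 °C. Luminescence was read after 15 min at room temperature.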
HEK293 tox – qHTS of GLP-1 Receptor Inverse Agonists: Cytotox Screen. AID 624418, 2012. HEK293 cAMP-luciferase reporter cells, luminescence, 24 h. actives 0.13% (n = 410,000). Potency, µM (highest dose often 38.3 µM), for the others: top-dose activity change, negative = inhibition, hits mostly inhibitors;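 note: loss of luciferase light is scored as toxicity; potency is the fitted concentration of half-maximal effect; % is set by controls: 0 for no effect and ±100 for the full control effect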
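Quantitative HTS format, 1536 wells, 200 cells/uL seeded. Compounds: 23 nL, 24 h, 37 °C. Detection: luciferase reagent, luminescence at 12 min RT; decreased signal taken as cytotoxic.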
GLP-1R agonist – qHTS of GLP-1 Receptor Agonists. Glucagon-like peptide 1 receptor (Homo sapiens), P43220. HEK293 GLP-1R CRE-luciferase, luminescence, 4-6 h; cells express a hypersensitive GLP-1R form. Potency, µM (highest dose often 45.6 µM), inactives show at the top dose activation, actives largely listed as activators. actives 0.007% (n = 380,000). AID 624172, 2012; note: potency is the fitted concentration of half-maximal effect; % of control where 0% means no effect
TSHR antag – Antagonists of the Thyroid Stimulating Hormone Receptor: HTS campaign. actives 0.2% (n = 330,000). Thyrotropin receptor (Homo sapiens), P16473. activity change, negative = inhibition, % at 11.5 µM. TSHR-expressing cells, TSH-stimulated cAMP HTRF, 2 h; stronger effect = lower value. AID 504810, 2011;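 active = activity change below a set negative limit, meaning inhibition stronger than a set level, cut at about -70% in these data; inconclusive = activity change between two set negative limits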; note: % is set by controls: 0 for no effect and ±100 for the full control effect
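Competitive HTRF cAMP read-out (cryptate anti-cAMP antibody, cAMP-d2; 30 min, room temperature) in freshly harvested TSHR cells. Compounds added before TSH at EC80 (4nM final), followed by 2 hours' incubation at 37 deg C.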
* marks the source's active call; other numbers are inactive results; i = inactive; ? = inconclusive; · = no result shown; ! = not confirmed by another sample; [ ] = dose if it differs, or a comment. Unless noted, calls come from the whole dose curve; as a rule, active = well fitted curve in the direction sought with a large enough effect; inconclusive = small, poorly fitted or top-dose-only effect, or another doubt; inactive = no such curve, though single readings can be large; an effect the other way counts as inactive or inconclusive.

SMILES	GLP-1R inv ag	PTHR1 ag	HEK293 tox	GLP-1R agonist	TSHR antag
COc1ccccc1CNCc1cc(OC)c(OC)cc1OC	1.2%	-24.9%[57.5 µM]	1.0%	-9.2%	1.4
CC1=Nc2cc(C(=O)NC3CCCC3)ccc2Sc2ccc(C)cc21	5.01µM*	i	?	-2.2%	·
CCCn1cnc2c(SCc3ccccc3)nc(N)nc21	102.5%	i	0.3%	?	·
O=C(Cn1cc(/C=C\[N+](=O)[O-])c2ccccc21)Nc1ccccc1	7.08µM*	-28.4%	?	-4.4%	11.5
CCN(CC)C(=O)C1CCCN(c2ccc([N+](=O)[O-])cc2/C=N/NC(=O)c2cccc(Br)c2)C1 (centres undefined)	2µM*	i	-19.4%	-13.1%	-9.5
Cc1nc2ccccc2n1CC(O)Cn1c2ccccc2c2ccccc21 (centres undefined)	9.2%	15.8µM*	10.8%	0.0%	21.0
Cc1ccc(Cc2c(-c3ccc(Cl)cc3)nc3ccc(Cl)cn23)cc1	?	-36.5%	-26.8%	-6.3%	·
CCCCCCCN1C2=NCCN2c2ccccc21	5.62µM*	i	?	-3.0%	1.8
CCCN1CCN(CCCNC(=O)c2cc3c(s2)-c2c(C)cccc2OC3)CC1	?	i	-6.8%	11.4%	3.4
CCC(C(=O)Nc1cc(F)ccc1F)n1nc(C)c2c(C)n(-c3ccc(C)cc3)nc2c1=O (centres undefined)	10µM*	-43.0%	-8.2%	4.1%	-1.1
CCOC(=O)CSc1nnc2n(-c3ccccc3)c(=O)c3c4c(sc3n12)CC(C(C)(C)C)CC4 (centres undefined)	?	-2.3%	-5.6%	·	·
O=C1c2ccccc2C2(c3cc(C(F)(F)F)cc(C(F)(F)F)c3)NCCN12 (centres undefined)	10µM*	i	-14.7%	20.4%	8.7
CC1Cc2ccccc2N1C(=O)CNCCCN(C)C (centres undefined)	?	i	-15.5%	-2.3%	4.1
COc1cccc(C(=O)Nc2c(C(=O)N3CCN(c4ccc(F)cc4)CC3)oc3ccccc23)c1	?	14.9%	-4.5%	-7.0%	·
Cc1ccc(S(=O)(=O)N(C)c2ccc(OCc3cccc(C)c3)cc2)cc1	2.82µM*	-12.3%	10.0%	-8.1%	-19.3
C=CC[C@H](CC(=O)NCCO)C(=O)N[C@@H](COC(=O)[C@@H](CC=C)Cc1ccc(F)cc1)Cc1ccccc1	-3.9%	i	3.8%	-0.5%	-2.5
COc1ccc(-c2ncncc2-c2csc(C)n2)c(O)c1OC	-0.2%	-8.5%[57.5 µM]	1.8%	-7.1%	8.4
NC(Cc1ccc(C(F)(F)F)cc1)c1csc(NC(=O)Nc2ccccc2Cc2ccccc2)n1 (centres undefined)	?	-11.2%	?	-23.6%	·
CC1(C)CC(=O)c2cc(C(=O)NCc3ccco3)c(=O)n(-c3ccccc3)c2C1	-28.7%	-13.0%[57.5 µM]	0.5%	15.1%	-13.4
CCOc1ccccc1NC(=O)CN(CCc1ccccc1)S(=O)(=O)c1ccc(C)cc1	10µM*	i	0.0%	·	·
O=S(=O)(Nc1cccc(-c2ccc(N3CCOCC3)nn2)c1)c1ccc(F)cc1F	5.2%	-18.9%	-5.4%	·	·
COC1=C(N)C(=O)c2nc(-c3nc(C(=O)O)c(C)c(-c4ccc(OC)c(OC)c4O)c3N)ccc2C1=O	-92.6%	-48.7%	?	-11.3%	-72.0*
O=C(c1cccc(Cl)c1)N(Cc1ccco1)Cc1ccccc1Cl	10µM*	-72.0%	-7.5%	·	·
CCc1ccc(NC(=O)N(Cc2cn(CC)c3ccccc23)C2CCCCC2)cc1	-76.3%	-23.7%	-39.3%	-6.3%	·
COc1ccccc1CN(C)C(=O)C(c1ccccc1)c1ccccc1	12.6µM*	-37.8%	?	2.6%	-5.2
SMILES	GLP-1R inv ag	PTHR1 ag	HEK293 tox	GLP-1R agonist	TSHR antag
N#Cc1nc(Cc2cccc3ccccc23)oc1N1CCCCC1	10µM*	i	88.0%	12.8%	-6.5
O=C(NCCCN1CCCC1)c1ccc2c(c1)N(Cc1ccccc1F)C(=O)c1ccccc1S2=O (centres undefined)	8.91µM*	-27.5%	-1.1%	-0.3%	-4.6
CC(=O)C[C@H]1[C@H](O[C@H]2[C@H](OC(C)C(=O)N[C@@H](C)C(=O)N[C@H](CCC(=O)N[C@@H](CCCCN)C(=O)N[C@H](C)C(=O)O)C(N)=O)[C@@H](NC(=O)O)C(O)O[C@@H]2CO)O[C@H](CO)[C@@H](O)[C@@H]1O (some centres undefined)	·	·	·	16.2%	·
Cc1ccc(NC(=O)c2cc3c(-c4ccccc4)nn(-c4ccccc4)c3s2)cc1	-8.5%	i	-3.1%	-4.3%	·
CC(C)(C)OC(=O)N(CCc1ccccc1)Cc1cccc(OCc2cccc(NC(=O)C3CCCC3)c2)c1	10µM*	-2.5%	-11.1%	18.1%	·
CCOC(=O)c1c(C)[nH]c(C)c1S(=O)(=O)N1CCC(C(=O)Nc2ccccn2)CC1	6.2%	i	-6.0%	·	·
CN(C)S(=O)(=O)c1ccc2c(c1)nnn2CCNC(=O)Nc1ccc(Br)cc1	-26.2%	i	5.9%	·	·
S=c1nc[nH]c2c1cnn2-c1ccccc1	11.2%	i	-1.1%	16.0%	6.7
CCC1Nc2ncnc(N3CCCCC3)c2N(Cc2ccc(Cl)cc2)C1=O (centres undefined)	10µM*!	-48.9%	-36.1%	-0.8%	-22.1
CS(=O)(=O)OCC(O)C(O)COS(C)(=O)=O (centres undefined)	·	·	·	-0.9%	·
Cc1ccc2c(c1)c1c(n2CC(O)Cn2c(C)nc3ccccc32)/C(=N\O)CCC1 (centres undefined)	10µM*	i	?	-11.6%	-7.3
COc1ccc(S(=O)(=O)N2CCC(N3CCN(Cc4ccc(F)cc4)C(=O)C3=O)CC2)cc1	4.7%	i	14.1%	·	·
O=S1(=O)c2ccc(Br)cc2N2CCC[C@@H]2CN1Cc1ccc(Cl)cc1	?	-28.6%	-7.3%	-3.9%	·
O=S(=O)(c1ccc2ccccc2c1)n1nc(-c2ccco2)nc1NCc1ccc(F)cc1	?	-14.0%	8.0%	·	·
NC(N)=N/N=C/c1cccc(Cl)c1Cl	10µM*	-8.1%	?	0.4%	5.2
Cc1cc2c(cc1C)CSC(c1ccccc1OC(=O)C(C)C)SC2	10µM*	-14.4%	-15.5%	0.5%	-17.1
CCCCN1CC(COCc2ccccc2)Oc2cccc(Oc3cc(C)c(C)c(C)c3)c2S1(=O)=O (centres undefined)	2.82µM*	-38.5%	-21.8%	-1.8%	·
Cn1cc(C(=O)O)c(=O)c2cc(S(=O)(=O)N3CCCCC3)ccc21	?	-23.7%	-6.5%	·	·
CCCCNc1ncnc2c1cnn2-c1ccccc1	?	-4.4%[57.5 µM]	?	-1.8%	-6.0
COc1ccccc1NC(=O)Nc1nc(CC(=O)Nc2ccc(OC)c(OC)c2)cs1	7.8%	i	7.6%	5.7%	3.1
Cc1ccsc1/C=N\NC(=O)c1n[nH]c2c1CCC2	2.82µM*	-32.0%	?	-21.0%	18.1

Screens from PubChem BioAssay.
